# Source: PubChem BioAssay
# Several values for one entry are separate records, joined by “and”; a condition that tells them apart may be missing. Equal values may be shown once. Records with an inconclusive call do not appear. Activity calls are given as the source filed them.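 Rule for the calls, unless noted: active = compounds whose cell count with miR-34 switched on is under 0.7 times the count with it off; inactive = the rest.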
# Legend:
# [1] = hESC survival regulators, cell-based (AID 493140; call rule not given here;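 note: cells exposed to compounds for four days before counting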); details: human embryonic stem cell survival screen; stronger effect = higher value
# [2] = sensitizers of A549 cells to miR-34 induction, primary screen, imaging, A549 dox-inducible miR-34, nuclei and caspase counts (AID 1347080); details: A549 miR-34 inducible, Hoechst nuclei count, 48 h
# [3] = molecular target: ATP-dependent translocase ABCB1 (Homo sapiens) (UniProt P08183); assay: MDR1 (ABCB1) efflux transporter inhibition, cell-based (AID 377; in the data active = fluorescence slope change above about 50%); details: MDR1-expressing cells, fluorescent substrate accumulation slope; stronger effect = higher value; concentration not given here
# Sequence of ATP-dependent translocase ABCB1 (Homo sapiens) (P08183 whole entry, looked up): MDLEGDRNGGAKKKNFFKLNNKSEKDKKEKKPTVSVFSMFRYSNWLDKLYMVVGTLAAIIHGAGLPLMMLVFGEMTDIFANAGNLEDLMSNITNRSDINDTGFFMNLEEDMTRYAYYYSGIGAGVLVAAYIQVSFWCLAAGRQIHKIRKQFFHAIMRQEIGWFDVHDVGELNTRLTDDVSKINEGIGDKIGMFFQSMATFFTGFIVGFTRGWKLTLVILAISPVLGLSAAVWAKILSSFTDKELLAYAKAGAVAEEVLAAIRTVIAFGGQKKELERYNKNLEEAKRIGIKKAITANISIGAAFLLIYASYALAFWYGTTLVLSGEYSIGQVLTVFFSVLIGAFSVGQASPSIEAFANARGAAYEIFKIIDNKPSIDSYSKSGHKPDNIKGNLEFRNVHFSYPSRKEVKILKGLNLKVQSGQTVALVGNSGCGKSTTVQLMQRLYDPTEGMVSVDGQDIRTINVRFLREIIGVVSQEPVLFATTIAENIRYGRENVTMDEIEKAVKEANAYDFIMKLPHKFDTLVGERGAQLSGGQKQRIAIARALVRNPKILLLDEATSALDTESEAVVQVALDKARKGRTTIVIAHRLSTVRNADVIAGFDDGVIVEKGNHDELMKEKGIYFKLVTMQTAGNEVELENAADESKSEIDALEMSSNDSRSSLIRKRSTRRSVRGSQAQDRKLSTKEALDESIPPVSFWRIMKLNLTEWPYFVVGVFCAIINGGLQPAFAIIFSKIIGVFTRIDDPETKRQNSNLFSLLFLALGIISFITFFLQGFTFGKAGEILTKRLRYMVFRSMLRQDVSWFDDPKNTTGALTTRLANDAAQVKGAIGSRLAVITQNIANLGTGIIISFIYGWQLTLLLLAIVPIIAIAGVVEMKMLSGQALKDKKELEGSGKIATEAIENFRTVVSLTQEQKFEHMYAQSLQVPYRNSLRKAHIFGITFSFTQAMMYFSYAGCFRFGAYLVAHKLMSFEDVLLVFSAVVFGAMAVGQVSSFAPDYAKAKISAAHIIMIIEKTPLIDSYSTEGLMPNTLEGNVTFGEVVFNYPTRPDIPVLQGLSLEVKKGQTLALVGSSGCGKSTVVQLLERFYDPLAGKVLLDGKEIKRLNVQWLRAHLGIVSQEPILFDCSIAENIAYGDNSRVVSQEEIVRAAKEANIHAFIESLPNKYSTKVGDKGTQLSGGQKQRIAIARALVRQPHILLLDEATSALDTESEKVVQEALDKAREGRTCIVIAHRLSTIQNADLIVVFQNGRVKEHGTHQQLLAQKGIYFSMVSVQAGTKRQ
# [4] = liver-stage malaria parasite growth inhibition, primary screen, cell-based, HepG2, luciferase luminescence, HepG2 viability (AID 624349; in the data active = parasite load remaining mostly below about 12%, no sharp cut-off; inactive = mostly above about 10%;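 note: 100% = mean of DMSO negative control wells on the same plate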); details: P. berghei liver stage in HepG2, luciferase luminescence, concentration not given here; parasite load remaining: stronger effect = lower value; viability: measured here: HepG2 viability without parasites
# [5] = stronger effect = lower value, cell number ratio, induced over uninduced
# [6] = measured here: relative caspase fold change +Dox/-Dox
# [7] = measured here: total cells with miR-34 induction, stronger effect = lower value
# [8] = measured here: total cells without miR-34 induction
SMILES,survival [1],"fold change [2, 5]","fold change [2, 6]","cell count [2, 7]","cell count [2, 8]",fluorescence slope change [3],parasite load remaining [4],viability [4]
CCCCC[C@H](O)/C=C/[C@@H]1[C@@H](CC(=O)CCCCC(=O)O)[C@@H](O)C[C@H]1O,129 (inactive),0.992 (inactive) and 0.934 (inactive),1.02 and 1.32,5930 and 6160,5980 and 6600,–,–,–
O[C@@H]1[C@@H](O)C=C2CCN3Cc4cc5c(cc4[C@H]1C23)OCO5 (stereo partly drawn),0.583 (inactive),0.89 (inactive),1.09,2250,2530,10.1% (inactive),-0.065% (active),101%
CCCCC[C@H](O)/C=C/[C@@H]1[C@H]2C/C(=C/CCCC(=O)O)C[C@H]2C[C@H]1O,59.9 (inactive),0.942 (inactive),1.29,5920,6280,–,–,–
CCCCCCCCCCCCCCCC(=O)C1=C(O)C(CO)OC1=O (stereo not drawn),98.2 (inactive),0.877 (inactive),0.963,5220,5960,–,–,–
CCCCCCCCCCCCCCC[C@@H](O)[C@@H](N)CO,56.7 (inactive),0.968 (inactive),1.46,5120,5290,–,–,–
CCCCCCCCCCCCCCCCCCOC[C@H](COP(=O)([O-])OCC[N+](C)(C)C)OC(C)=O,83.4 (inactive),0.968 (inactive) and 1 (inactive),1.1 and 0.859,5740 and 5730,5930 and 5720,–,–,–
COC(=O)[C@H]1[C@H]2C[C@@H]3c4[nH]c5cc(OC)ccc5c4CCN3C[C@H]2C[C@@H](OC(=O)/C=C/c2cc(OC)c(OC)c(OC)c2)[C@@H]1OC,9.58 (inactive),0.865 (inactive),1.32,7260,8390,61% (active),26.9% (inactive) and 41.8% (inactive),94.2% and 77.7%
CCCCC[C@H](O)/C=C/[C@@H]1[C@H](C/C=C\CCCC(=O)O)[C@@H](O)C[C@H]1O,105 (inactive),0.908 (inactive) and 0.973 (inactive),1.37 and 1.68,6000 and 5340,6610 and 5490,–,–,–
Cn1c(-c2ccc3c(c2)OCO3)cc(=O)c2ccccc21,4.17 (inactive),0.89 (inactive),1.11,8470,9520,6.8% (inactive),95.4% (inactive),95.4%
COc1ccc2c(OC)c3ccoc3nc2c1OC,3.67 (inactive),0.86 (inactive),1.16,8660,10100,16.3% (inactive),157% (inactive),95.8%
CCCCCCCCCCCCCCCCCCOC[C@@H](O)COP(=O)([O-])OCC[N+](C)(C)C,71.2 (inactive),0.968 (inactive),0.597,5980,6180,–,–,–
CC/C=C\C/C=C\C/C=C\C/C=C\C/C=C\C/C=C\CCC(=O)O[C@H](COCCCCCCCCCCCCCCCC)COP(=O)([O-])OCC[N+](C)(C)C,68.5 (inactive),1.06 (inactive),1.37,5710,5380,–,–,–
C[N+]1(C)C[C@@H](O)C[C@H]1C(=O)[O-],7 (inactive),0.868 (inactive),1.07,8350,9610,28.3% (inactive),117% (inactive),106%
CCCCCCCCCCCCCCCCOCC(CO)OC (stereo not drawn),85.4 (inactive),1.02 (inactive),1.45,5930,5790,–,–,–
O=C(O)CCC/C=C\C[C@@H]1[C@@H](/C=C/[C@@H](O)COc2cccc(C(F)(F)F)c2)[C@H](O)C[C@@H]1O,118 (inactive),0.964 (inactive) and 1.06 (inactive),2.48 and 1.05,5470 and 6950,5680 and 6530,–,–,–
CCCCC[C@H](O)/C=C/[C@@H]1[C@H]2C/C(=C/CCCC(=O)O)O[C@H]2C[C@H]1O,102 (inactive),1.05 (inactive),1.16 and 1.02,6320 and 6530,6040 and 6220,–,–,–
CCCCCC(=O)CC[C@@H]1[C@@H](C/C=C\CCCC(=O)O)[C@@H](O)C[C@H]1O,82.4 (inactive),0.925 (inactive),1.4,5510,5950,–,–,–
CCCCCCCCCCCCCCC[C@@H](O)[C@H](CO)NC(C)=O,81.5 (inactive),1.08 (inactive),1,5490,5090,–,–,–
CCCCCCCCCCCCCC(=O)N[C@H](C)[C@@H](O)c1ccccc1,87.5 (inactive),1.02 (inactive),1.49 and 1.71,5830 and 6030,5700 and 5920,–,–,–
CO[C@@H]1[C@@H](OC(N)=O)[C@@H](O)C(Oc2ccc3c(O)c(NC(=O)c4ccc(O)c(CC=C(C)C)c4)c(=O)oc3c2C)OC1(C)C (stereo partly drawn),–,0.855 (inactive),1.4,9430,11000,82.3% (active),78.5% (inactive),90.9%

SMILES,survival [1],"fold change [2, 5]","fold change [2, 6]","cell count [2, 7]","cell count [2, 8]",fluorescence slope change [3],parasite load remaining [4],viability [4]
COc1c(O[C@@H]2O[C@H](CO)[C@@H](O)[C@H](O)[C@H]2O)cc2c(c1OC)-c1ccc(SC)c(=O)cc1C(NC(C)=O)CC2 (stereo partly drawn),8.17 (inactive),0.892 (inactive),1.15,8970,10100,56.6% (active),68.6% (inactive) and 75.2% (inactive),120% and 78%
COc1c(O)cc2c(c1O)C1OC(CO)C(O)C(O)C1OC2=O (stereo not drawn),2.17 (inactive),0.91 (inactive),1.19,9380,10300,18.9% (inactive),89.5% (inactive),106%
C=C1C(c2ccc(C)cc2)=CCc2cc(C)cc(C)c21,98.5 (inactive),0.866 (inactive),0.886,1920,2210,–,–,–
CCCCCC(O)/C=C/C=O (stereo not drawn),101 (inactive),0.954 (inactive),1.27,5280,5530,–,–,–
C[C@H](CCC(=O)NCC(=O)O)[C@H]1CC[C@H]2[C@@H]3[C@H](O)C[C@@H]4C[C@H](O)CC[C@]4(C)[C@H]3C[C@H](O)[C@]12C,14.6 (inactive),0.862 (inactive),1.21,8770,10200,91% (active),142% (inactive) and 80.1% (inactive),103% and 76.4%
CCCCCCCCCCCCC(O)C(=O)O (stereo not drawn),71.7 (inactive),0.965 (inactive) and 0.989 (inactive),1.1 and 0.875,6110 and 6000,6330 and 6060,–,–,–
CCCCC[C@H](O)/C=C/[C@H]1OC(O)C[C@H](O)[C@@H]1C/C=C\CCCC(=O)O (stereo partly drawn),96.2 (inactive),0.852 (inactive),1.59,5370,6300,–,–,–
CCCCCC(=O)/C=C/[C@H]1[C@H](O)CC(=O)[C@@H]1C/C=C\CCCC(=O)O,92.3 (inactive),0.973 (inactive),1.18,6130,6300,–,–,–
CCCCCCCCCC(=O)OCC(CO)OC(=O)CCCCCCCCC (stereo not drawn),93.4 (inactive),1.02 (inactive),0.801,4940,4860,–,–,–
C=C1CC[C@H](O)C/C1=C/C=C1\CCC[C@]2(C)[C@@H]([C@H](C)CC[C@@H](O)C(C)(C)O)CC[C@@H]12,80.4 (inactive),1.03 (inactive),1.15,5660,5500,–,–,–
CCCCCCCCCCCCCCC[C@@H](O)[C@H](CO)NC(=O)CCCCCCC,84.9 (inactive),0.925 (inactive),1.41,5910,6390,–,–,–
Clc1cnccn1,4.25 (inactive),0.949 (inactive),0.524,9270,9770,–,81.6% (inactive),71.5%
CCCCC[C@H](O)/C=C/[C@@H]1[C@@H](C/C=C\CCCC(=O)O)[C@@H](O)C[C@@H]1O,97.2 (inactive),0.891 (inactive) and 0.917 (inactive),1.22 and 1.29,5840 and 5720,6560 and 6230,–,–,–
COc1ccc(CC(C)(N)C(=O)O)cc1OC (stereo not drawn),17 (inactive),0.962 (inactive),0.938,9190,9550,–,64.7% (inactive),74.8%
CCCCCCCCCCCCCCCC(=O)NCCc1ccc(O)c(O)c1,69.7 (inactive),0.93 (inactive),0.624,5560,5980,–,–,–
C[N+]1(C)CCC[C@H]1C(=O)[O-],11.7 (inactive),0.876 (inactive),1.44,8860,10100,–,174% (inactive) and 67% (inactive),106% and 78.6%
Nc1ncnc2c1ncn2C1O[C@H](CO)[C@@H](O)[C@@H]1O (stereo partly drawn),–,0.85 (inactive),1.24,7580,8920,–,68.6% (inactive),95.5%
CCCCCC(=O)/C=C/[C@@H]1[C@@H](C/C=C\CCCC(=O)O)[C@@H](O)C[C@H]1O,66.1 (inactive),1.04 (inactive),1.11,6170,5940,–,–,–
CCCCCCCCCCCCCCCCOCC(COP(=O)([O-])OCC[N+](C)(C)C)OC (stereo not drawn),64.4 (inactive),0.921 (inactive),1.04,5520,5990,–,–,–
